In all, about 5,500 compounds went through this assay and about 2,000 (36%) were called active. Not shown: some 18% with an inconclusive outcome. Cut-off read from the data, not from the text of the source: active = normalized growth mostly below about 0.91 (no sharp cut-off); inconclusive = no clear call, values can overlap the other calls; inactive = mostly above about 0.92. The list shows a part of the results.
Experiment: chemical genetic growth profiling, strain panel (AID 1159580);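 note: tested at 20 µM; growth read once vehicle control cultures reached saturation at 30 °C; 1 = growth at the plate median or of vehicle wells; lower values mean less growth of the strain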
Conditions: growth OD

Measured: normalized growth

NNC(=O)c1ccncc1
inactive: S. cerevisiae deletion strains, locus YJR075W, strain HOC1, stronger effect = lower value 1.01 | S. cerevisiae deletion strains, locus YKL009W, strain mrt4, stronger effect = lower value 0.98 | S. cerevisiae deletion strains, locus YKL068W, stronger effect = lower value 0.992 | S. cerevisiae deletion strains, locus YKL085W, strain MDH1 (second series), stronger effect = lower value 0.991 | S. cerevisiae deletion strains, locus YKL085W, strain MDH1, stronger effect = lower value 0.991 | S. cerevisiae deletion strains, locus YKL160W, strain elf1, stronger effect = lower value 1.04 | S. cerevisiae deletion strains, locus YKL190W, strain CNB1, stronger effect = lower value 0.992 | S. cerevisiae deletion strains, locus YKR001C, strain vps1, stronger effect = lower value 0.993 | S. cerevisiae deletion strains, locus YKR026C, strain gcn3, stronger effect = lower value 1.01 | S. cerevisiae deletion strains, locus YKR091W, strain srl3, stronger effect = lower value 1 | S. cerevisiae deletion strains, locus YLL001W, strain dnm1, stronger effect = lower value 1.03 | S. cerevisiae deletion strains, locus YLL026W, stronger effect = lower value 1.03 | S. cerevisiae deletion strains, locus YLL041C, strain sdh2, stronger effect = lower value 1 | S. cerevisiae deletion strains, locus YLR027C, strain aat2, stronger effect = lower value 1.03 | S. cerevisiae deletion strains, locus YLR039C, strain RIC1, stronger effect = lower value 1.05 | S. cerevisiae deletion strains, locus YLR058C, strain SHM2, stronger effect = lower value 1.01 | S. cerevisiae deletion strains, locus YLR102C, strain apc9, stronger effect = lower value 0.998 | S. cerevisiae deletion strains, locus YLR113W, strain HOG1, stronger effect = lower value 1.01 | S. cerevisiae deletion strains, locus YLR221C, strain rsa3, stronger effect = lower value 0.986 | S. cerevisiae deletion strains, locus YLR258W, strain gsy2, stronger effect = lower value 0.99 | S. cerevisiae deletion strains, locus YLR262C, strain YPT6 (second series), stronger effect = lower value 1.03 | S. cerevisiae deletion strains, locus YLR262C, strain YPT6, stronger effect = lower value 1.01 | S. cerevisiae deletion strains, locus YLR268W, strain sec22, stronger effect = lower value 0.991 | S. cerevisiae deletion strains, locus YLR320W, strain mms22, stronger effect = lower value 0.986 | S. cerevisiae deletion strains, locus YLR330W, strain CHS5, stronger effect = lower value 1.01 | S. cerevisiae deletion strains, locus YLR342W, strain FKS1 (second series), stronger effect = lower value 1.01 | S. cerevisiae deletion strains, locus YLR342W, strain FKS1, stronger effect = lower value 1.02 | S. cerevisiae deletion strains, locus YLR357W, strain rsc2, stronger effect = lower value 0.998 | S. cerevisiae deletion strains, locus YLR370C, strain arc18, stronger effect = lower value 1.02 | S. cerevisiae deletion strains, locus YLR371W, strain rom2, stronger effect = lower value 0.988 | S. cerevisiae deletion strains, locus YLR384C, strain iki3, stronger effect = lower value 1.01 | S. cerevisiae deletion strains, locus YLR418C, strain cdc73, stronger effect = lower value 0.964 | S. cerevisiae deletion strains, locus YML016C, strain PPZ1, stronger effect = lower value 1.01 | S. cerevisiae deletion strains, locus YML032C, strain rad52, stronger effect = lower value 0.995 | S. cerevisiae deletion strains, locus YML120C, strain ndi1, stronger effect = lower value 1.06 | S. cerevisiae deletion strains, locus YML124C, strain tub3, stronger effect = lower value 0.988 | S. cerevisiae deletion strains, locus YMR058W, strain fet3, stronger effect = lower value 1.04 | S. cerevisiae deletion strains, locus YMR078C, strain ctf18, stronger effect = lower value 1 | S. cerevisiae deletion strains, locus YMR125W, strain sto1, stronger effect = lower value 1.02 | S. cerevisiae deletion strains, locus YMR129W, stronger effect = lower value 1 | S. cerevisiae deletion strains, locus YMR205C, strain PFK2, stronger effect = lower value 1.03 | S. cerevisiae deletion strains, locus YMR223W, strain ubp8, stronger effect = lower value 0.974 | S. cerevisiae deletion strains, locus YMR231W, strain pep5, stronger effect = lower value 0.995 | S. cerevisiae deletion strains, locus YMR307W, strain GAS1, stronger effect = lower value 0.997 | S. cerevisiae deletion strains, locus YNL067W, strain RPL9B, stronger effect = lower value 0.996 | S. cerevisiae deletion strains, locus YNL071W, strain lat1, stronger effect = lower value 0.996 | S. cerevisiae deletion strains, locus YNL153C, strain GIM3, stronger effect = lower value 1.01 | S. cerevisiae deletion strains, locus YNL183C, strain NPR1, stronger effect = lower value 0.948 | S. cerevisiae deletion strains, locus YNL209W, strain ssb2, stronger effect = lower value 1 | S. cerevisiae deletion strains, locus YNL233W, strain BNI4, stronger effect = lower value 1.01 | S. cerevisiae deletion strains, locus YNL248C, strain rpa49, stronger effect = lower value 0.988 | S. cerevisiae deletion strains, locus YNL250W, strain rad50, stronger effect = lower value 0.977 | S. cerevisiae deletion strains, locus YNL271C, strain bni1, stronger effect = lower value 0.985 | S. cerevisiae deletion strains, locus YNL298W, strain CLA4, stronger effect = lower value 0.986 | S. cerevisiae deletion strains, locus YNL307C, strain MCK1, stronger effect = lower value 0.995 | S. cerevisiae deletion strains, locus YNL322C, strain KRE1 (second series), stronger effect = lower value 1.02 | S. cerevisiae deletion strains, locus YNR049C, strain mso1, stronger effect = lower value 1.01 | S. cerevisiae deletion strains, locus YNR052C, strain pop2, stronger effect = lower value 1 | S. cerevisiae deletion strains, locus YOL012C, strain htz1 0.873 | S. cerevisiae deletion strains, locus YOL147C, strain pex11, stronger effect = lower value 0.994 | S. cerevisiae deletion strains, locus YOR001W, strain rrp6, stronger effect = lower value 1.03 | S. cerevisiae deletion strains, locus YOR061W, strain CKA2, stronger effect = lower value 1.02 | S. cerevisiae deletion strains, locus YOR069W, strain VPS5, stronger effect = lower value 1 | S. cerevisiae deletion strains, locus YOR070C, strain gyp1, stronger effect = lower value 1 | S. cerevisiae deletion strains, locus YOR080W, strain dia2, stronger effect = lower value 1.01 | S. cerevisiae deletion strains, locus YOR083W, strain WHI5, stronger effect = lower value 1 | S. cerevisiae deletion strains, locus YOR106W, strain vam3, stronger effect = lower value 1.04 | S. cerevisiae deletion strains, locus YOR136W, strain idh2, stronger effect = lower value 0.998 | S. cerevisiae deletion strains, locus YOR144C, strain elg1, stronger effect = lower value 0.994 | S. cerevisiae deletion strains, locus YOR184W, strain ser1, stronger effect = lower value 0.981 | S. cerevisiae deletion strains, locus YOR231W, strain MKK1, stronger effect = lower value 0.992 | S. cerevisiae deletion strains, locus YOR265W, strain rbl2, stronger effect = lower value 1.01 | S. cerevisiae deletion strains, locus YOR270C, strain vph1, stronger effect = lower value 1 | S. cerevisiae deletion strains, locus YOR290C, strain snf2, stronger effect = lower value 0.965 | S. cerevisiae deletion strains, locus YOR316C, strain cot1, stronger effect = lower value 0.997 | S. cerevisiae deletion strains, locus YPL051W, strain arl3, stronger effect = lower value 1.02 | S. cerevisiae deletion strains, locus YPL055C, strain LGE1, stronger effect = lower value 1.01 | S. cerevisiae deletion strains, locus YPL078C, strain atp4, stronger effect = lower value 1.06 | S. cerevisiae deletion strains, locus YPL106C, strain sse1, stronger effect = lower value 1.01 | S. cerevisiae deletion strains, locus YPL240C, strain hsp82, stronger effect = lower value 1.02 | S. cerevisiae deletion strains, locus YPL256C, strain CLN2, stronger effect = lower value 0.966 | S. cerevisiae deletion strains, locus YPR119W, strain clb2, stronger effect = lower value 0.987 | S. cerevisiae deletion strains, locus YPR141C, strain kar3, stronger effect = lower value 0.99 | S. cerevisiae deletion strains, locus YPR163C, strain tif3, stronger effect = lower value 0.987 | S. cerevisiae deletion strains, locus YPR167C, strain met16, stronger effect = lower value 0.981 | S. cerevisiae deletion strains, strain wtn01, stronger effect = lower value 0.98 | S. cerevisiae strains, strain wild type, stronger effect = lower value 1

From PubChem BioAssay AID1159580 (chemical genetic matrix, 2015)
